An excerpt weighted towards active compounds, which were near 0.5% of everything screened.
AddAB inh – less growth of phage-infected E. coli with AddAB | E. coli expressing H. pylori AddAB, absorbance growth | inhibition, % at 11.9 µM | 330,000 tested, 0.29% active | AID 435030; in the data active means inhibition above about 12%;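 further: 0% = vehicle wells of infected cells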
Tat export inh – inhibitors of E. coli Tat protein transport; inhibition, % at 10 µM; E. coli MC4100 TorA-mCherry Tat export, fluorescence; 340,000 tested, 0.036% active;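 active means mean replicate inhibition at least 50% and at least half of replicates individually reaching 50%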;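 further: exported cargo escapes ClpAP degradation while cytoplasmic cargo is degraded and loses fluorescence; 0% = median of neutral control wells and 100% = median of NaSCN control wells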
phage Ecoli inh – E. coli growth loss with phage present | AID 651602 | inhibition, % at 11.9 µM | growth absorbance | 360,000 tested, 0.26% active; in the data active means inhibition above about 11%
E coli growth-1 – E. coli growth inhibition; Escherichia coli growth, OD600, 23 h; hits give low values; OD600 absorbance (test concentration not listed); 330,000 tested, 0.21% active; AID 1053175;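 active means OD600 absorbance below the run mean of sample wells minus 3.6 SD, in any replicate, cut at about 0.56 in these data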
E coli growth-2 – reduces bacterial viability in AddAB counter-screen | 330,000 tested, 0.27% active | inhibition, % at 11.9 µM | E. coli V3065 growth, OD600 absorbance, 18 h;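 active means inhibition above the campaign's mean inhibition across all tested compounds plus 3 SD, cut at about 9.9% in these data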;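 further: uninfected addAB+ strain grown without phage in ampicillin broth; 0% = DMSO wells and 100% = ciprofloxacin 0.95 µg/ml wells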
AddAB conf – confirmation screen: growth loss of phage-infected E. coli expressing H. pylori AddAB. inhibition, % at 11.9 µM. E. coli V3065 expressing H. pylori AddAB, T4 phage, OD; T4 phage with gene 2 nonsense mutations. 880 tested, 64% active. shares compounds with AddAB inh;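 active means mean inhibition above a set limit taken from the earlier primary screen, cut at about 13% in these data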;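 further: higher means less bacterial growth since AddAB block lets phage replicate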
RecBCD counter – counter-screen: growth loss of RecBCD+ E. coli with mutant T4 phage; shares compounds with AddAB inh; E. coli V66 + mutant T4 phage, OD growth; inhibition, % at 11.9 µM; 880 tested, 73% active; AID 488955;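 active means mean inhibition above the mean of solvent-only control wells plus 3 SD, cut at about 4% in these data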;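 further: optical density read after an 18 h incubation at 37 °C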
Bact viability – counter-screen: bacterial growth inhibition; shares compounds with AddAB inh; bacterial viability, absorbance (AddAB counterscreen); inhibition, % at 11.9 µM; 880 tested, 35% active; AID 488956; in the data active means inhibition above about 25%
RecBCD conf – growth loss of phage-infected V66 E. coli, RecBCD confirmation screen; shares compounds with phage Ecoli inh; E. coli V66 + T4 2- phage, growth OD; inhibition, % at 11.9 µM; 890 tested, 45% active; AID 651982;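 active means mean inhibition over triplicates exceeding the hit threshold derived in the original primary screen, cut at about 11% in these data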
Ecoli viability – bacterial viability inhibition counter-screen for RecBCD; AID 651983; inhibition, % at 11.9 µM; E. coli viability, absorbance (OD) growth; shares compounds with phage Ecoli inh; 890 tested, 29% active; in the data active means inhibition above about 20%;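 further: E. coli strain V66 grown with compound alone and no phage infection; 0% = bacteria with DMSO vehicle only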
AddAB counter – growth loss of phage-infected AddAB E. coli, RecBCD counter-screen. shares compounds with phage Ecoli inh. E. coli expressing H. pylori AddAB + T4 phage, OD growth; gene 2 mutant T4, recBCD-deleted host. inhibition, % at 11.9 µM. 890 tested, 45% active;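 active means mean inhibition above the solvent-only control wells' mean plus 3 SD, cut at about 22% in these data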;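 further: higher means less bacterial growth from phage killing when AddAB is blocked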
* hit, by the source's call.

Results for CCCCC(=O)NC(c1ccc(N(CC)CC)cc1)c1ccc2cccnc2c1O (configuration not stated) ?
AddAB inh: 20*; Tat export inh: 1; phage Ecoli inh: 19*; E coli growth-2: 17*; AddAB conf: 24*; RecBCD counter: 17*; Bact viability: 19; RecBCD conf: 12*; Ecoli viability: 14; AddAB counter: 19

What do the screens show for `C=CC1=C(C(=O)O)N2C(=O)[C@@H](NC(=O)/C(=N\O)c3csc(N)n3)[C@H]2SC1` (stereo in doubt)?
AddAB inh: 99*; Tat export inh: -1; phage Ecoli inh: 99*; E coli growth-2: 99*; AddAB conf: 103*; RecBCD counter: 101*; Bact viability: 103*; RecBCD conf: 104*; Ecoli viability: 106*; AddAB counter: 105*

What do the screens show for `CC1=C(C(=O)OCC2CCCO2)C(c2coc3ccc(C)cc3c2=O)C2=C(CCCC2=O)N1` (configuration not stated)?
AddAB inh: 99*; Tat export inh: 7; phage Ecoli inh: 4; E coli growth-1: 0.67; E coli growth-2: 91*; AddAB conf: 0; RecBCD counter: 1; Bact viability: -1

Results for CCOc1cccc(C=NNC(=O)C(=O)Nc2cccc(C(F)(F)F)c2)c1O ?
phage Ecoli inh: 18*; RecBCD conf: 11*; Ecoli viability: 15; AddAB counter: 16

Results for CCN(CC)CCNC(=O)c1cn(CC)c2cc(N3CCN(C)CC3)c(F)cc2c1=O ?
AddAB inh: 100*; Tat export inh: 35; phage Ecoli inh: 96*; E coli growth-1: 0.056*; E coli growth-2: 98*; AddAB conf: 99*; RecBCD counter: 100*; Bact viability: 98*; RecBCD conf: 65*; Ecoli viability: 102*; AddAB counter: 100*

Results for CCn1cc(C(=O)NN)c(=O)c2cc(F)c(N3CCOCC3)cc21 ?
AddAB inh: -2; Tat export inh: 8; phage Ecoli inh: 2; E coli growth-1: 0.67; E coli growth-2: 2

Results for O=C(Cn1cnc2ccccc2c1=O)Nc1ccc2c(c1)OCO2 ?
AddAB inh: 1; Tat export inh: 2; phage Ecoli inh: 5; E coli growth-1: 0.68; E coli growth-2: 2

Results for COC(CC1OC1C(O)C(C)OCc1ccccc1)OC (configuration not stated) ?
E coli growth-1: 0.65

What do the screens show for `Nc1ncn([C@@H]2O[C@H](CO)[C@@H](O)[C@H]2O)c(=O)n1`?
AddAB inh: 96*; Tat export inh: -2; phage Ecoli inh: 62*; E coli growth-2: 93*; AddAB conf: 91*; RecBCD counter: 29*; Bact viability: 94*; RecBCD conf: 48*; Ecoli viability: 56*; AddAB counter: 103*

What do the screens show for `CCn1cc(C(=O)O)c(=O)c2cc(F)c(N3CCN(C(=S)NC(=O)c4ccc(F)cc4)CC3)cc21`?
AddAB inh: 98*; Tat export inh: 13; phage Ecoli inh: 99*; E coli growth-1: 0.063*; E coli growth-2: 96*; AddAB conf: 100*; RecBCD counter: 100*; Bact viability: 102*; RecBCD conf: 103*; Ecoli viability: 104*; AddAB counter: 105*

Results for O=C(CSc1ccc(-c2ccccc2)nn1)c1ccccc1 ?
AddAB inh: 0; Tat export inh: 6; phage Ecoli inh: 3; E coli growth-1: 0.65; E coli growth-2: -4

Results for Cc1nc(Nc2ccc(S(N)(=O)=O)cc2)oc1C ?
AddAB inh: 15*; Tat export inh: -10; phage Ecoli inh: 12*; E coli growth-1: 0.73; E coli growth-2: 9.9*; AddAB conf: 9; RecBCD counter: 5.3*; Bact viability: 15; RecBCD conf: 5; Ecoli viability: 2; AddAB counter: 41*

How did O=C(CSC1=NNC(c2ccccn2)S1)Nc1ccccc1 (configuration not stated) do in these assays?
AddAB inh: 13*; Tat export inh: -15; phage Ecoli inh: 11*; E coli growth-1: 0.66; E coli growth-2: 9; AddAB conf: 35*; RecBCD counter: 14*; Bact viability: 21; RecBCD conf: 10; Ecoli viability: 13; AddAB counter: 38*

What do the screens show for `O=C(NNc1cc(Br)c(O)c(Br)c1)c1ccccc1`?
AddAB inh: 102*; Tat export inh: -9; phage Ecoli inh: 78*; E coli growth-1: 0.52; E coli growth-2: 97*; AddAB conf: 97*; RecBCD counter: 50*; Bact viability: 97*; RecBCD conf: 39*; Ecoli viability: 50*; AddAB counter: 101*

What do the screens show for `COC(=O)[C@]1(C)NC(c2ccc(-c3cccc(Cl)c3)cc2)C2C(=O)N(C)C(=O)C21` (some centres not stated)?
E coli growth-1: 0.66

Results for COc1ccc(S(=O)(=O)Nc2cccc3c2OC(CN(C)C(=O)Nc2ccc(C(F)(F)F)cc2)C(C)CN(C(C)CO)C3=O)cc1 (configuration not stated) ?
E coli growth-1: 0.66

How did COc1ccc(CN2CC(=O)N3C4c5ccccc5OCC4C(c4ccccc4)[C@]3(C)C2=O)cc1 (some centres not stated) do in these assays?
E coli growth-1: 0.68

How did C[C@@]12C(=O)Nc3ccc(Cl)cc3C(=O)N1C1c3cc(Br)ccc3OCC1C2c1ccccc1 (some centres not stated) do in these assays?
E coli growth-1: 0.71

Screening data as filed in PubChem BioAssay.
